The panel holds about 83,000 compounds, 20% with a hit somewhere; the sample as a whole holds those more often.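 In brief: 96-well plates, 48 h treatment, single concentration, percent growth endpoint.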 Unmarked numbers belong to inactive results. Activity calls are given as the source filed them.
These molecules were tested on OVCAR-8 ovarian (assay: NCI-60 one-dose screen, 48 h (100 = growth as untreated, 0 = no growth, -100 = all killed)). Conditions: 10 µM.
Experimental: Growth inhibition of the OVCAR-8 human tumor cell line is measured as a screen for anti-cancer activity. Cells are grown in 96 well plates and exposed to the test compound for 48 hours. Compounds are tested at a single concentration, which is 10^-5 M for most compounds. The reported endpoint is percent growth (GI% or GIPRCNT), where numbers from 0 - 100% represent growth inhibition, and numbers from -100% - 0 represent cell death. For example, a value of 40 represents 60% growth inhibition. A value of 0 means no net growth occurred over the course of the experiment. A value of -40 indicates 40% of cells at the beginning of the experiment died by the end of the experiment. A value of -100 means all cells are dead at the end of the experiment.
NCI-60 Human Tumor Cell Lines Screen was performed using the standard one-dose NCI protocol, which is described in more detail at https://dtp.cancer.gov/discovery_development/nci-60/default.htm.
Compounds with GIPRCNT values below 10 were considered active. Activity score was based on GIPRCNT using the following formula: […]
Score is 0 for GIPRCNT values of 100 or above, 50 for GIPRCNT values of 0, and 100 for GIPRCNT values of -100.

Question: For `O=C(c1ccccc1)C(Sc1ccccc1)c1ccccc1` (stereo not given), which growth is on record?
Answer: Its growth is 86.8%.

Question: For `O=C(O)CNS(=O)(=O)c1ccc(OCCOc2ccc(S(=O)(=O)NCC(=O)O)cc2)cc1`, which growth is on record?
Answer: The growth was 102%.

Question: For `Cc1nc2sccn2c1-c1csc(Nc2cccc(Cl)c2C)n1`, which growth is on record?
Answer: Its growth is 65.6%.

Question: How did the growth turn out when `CC(=O)Oc1ccc(C2=Cc3ccc(OC(C)=O)cc3OC2C)cc1` (stereo not given) was run?
Answer: Its growth is 60.9%.

Question: Which growth does the source give for `Oc1[nH]c2ccccc2c1/C=c1/cc2c(c(-c3ccc(C(F)(F)F)cc3)n1)=Nc1ccccc1-2` here?
Answer: The growth was 63.5%.

Question: `CCNC(=S)NN` was tested. Which growth did it give?
Answer: The growth was 71.1%.

Question: `COc1cccc2c1O/C(=C\c1ccc([N+](=O)[O-])s1)C2=O` was tested. Which growth did it give?
Answer: Its growth is 24.7%.

Question: Which growth does the source give for `CCCCCCCOc1cccc(/C=C2/C(=O)N=C3SCCCN32)c1` here?
Answer: The growth was 71.6%.

Question: `COc1cc(-c2nc3ccccc3[nH]2)ccc1OCc1nnc(-c2ccc(Br)cc2)o1` was tested. Which growth did it give?
Answer: Its growth is 75.7%.

Question: For `COc1ccc(C2=Cc3ccc(OC(C)=O)cc3OC2)cc1`, which growth is on record?
Answer: The growth was 95.8%.

Question: With `CCCCCCCCCCN=C(c1ccc(N(C)C)cc1)c1ccc(N(C)C)cc1` as the molecule, how does the growth read?
Answer: Its growth is 30.9%.

Question: How did the growth turn out when `CC1=CSC2=NC(c3ccc(Cl)c(Cl)c3)=CC(c3ccc(Cl)cc3)N12` (stereo not given) was run?
Answer: Its growth is 29.1%.

Question: How did the growth turn out when `COc1ccc(-c2nc(-c3nc4ccc(C)cc4[nH]3)c3ccccn23)cc1` was run?
Answer: Its growth is 6.19% (active).

Question: `COc1ccc(S(=O)(=O)Nc2ccc(OCc3nnc(-c4ccc(Cl)cc4)o3)c(F)c2)cc1` was tested. Which growth did it give?
Answer: The growth was 60.4%.

Question: Which growth does the source give for `CC(C)OP(=O)(O)c1ncc(-c2ccc(C(F)(F)F)cc2)c(NC2CCCCCC2)n1` here?
Answer: Its growth is 52.3%.

Question: Which growth does the source give for `Cc1ccc(-n2c(-c3cc4c([nH]c5ccccc54)c(-c4cccc(O)c4)n3)n[nH]c2=S)cc1` here?
Answer: Its growth is 0.787% (active).

Question: With `COC(=O)c1cnc2c(c1)Oc1ccccc1-c1ccnn1-2` as the molecule, how does the growth read?
Answer: The growth was 91.9%.

Question: Which growth does the source give for `COc1ccc(-c2nc(SCC(=O)c3ccc(Br)cc3)[nH]c(=O)c2C#N)cc1` here?
Answer: Its growth is 106%.

Question: Which growth does the source give for `COc1ccc(Cn2cc3c(c2-c2cc(OC)c(OC)c(OC)c2)CCc2cnoc2-3)cc1N` here?
Answer: The growth was 28%.

Question: With `CNC(=O)c1cc(Oc2ccc(NC(=O)Nc3ccc(Cl)c(OC(C)C)c3)c(F)c2)ccn1` as the molecule, how does the growth read?
Answer: Its growth is 53.9%.

Question: With `Cc1ccc(/C=C2\CN(Cc3cn(CCNc4ccnc5cc(Cl)ccc45)nn3)C/C(=C\c3ccc(C)cc3)C2=O)cc1` as the molecule, how does the growth read?
Answer: Its growth is 8.83% (active).

Question: Which growth does the source give for `O=C(O)CN1C(=O)C=CC1=O` here?
Answer: The growth was 108%.

Question: How did the growth turn out when `COc1ccc(-c2cc(/C=C3\C(=O)Nc4cc(Cl)ccc43)[nH]n2)cc1OC` was run?
Answer: The growth was 104%.

Question: For `C/C=C\COc1cc(C)c(Cl)cc1Cl`, which growth is on record?
Answer: Its growth is 99.4%.

Question: For `CCCCCC(=O)N1c2ccccc2NC2=C(C(=O)CC(c3ccc(OC)c(OC)c3)C2)C1c1ccc(C(F)(F)F)cc1` (stereo not given), which growth is on record?
Answer: Its growth is 47.1%.

Question: How did the growth turn out when `CC(=O)OC1Oc2ccccc2-c2oc(=O)c(-c3ccc(F)cc3)cc21` (stereo not given) was run?
Answer: Its growth is 77.7%.

Question: `O=C(N/N=C/c1ccccc1O)c1ccccc1` was tested. Which growth did it give?
Answer: Its growth is 21.7%.

Question: For `C=C[C@]1(C)C=C2C(=O)[C@@]3(O)OC(=O)[C@@]4(CCCC(C)(C)[C@H]34)[C@@]2(O)CC1`, which growth is on record?
Answer: The growth was -56.8% (active).

Question: How did the growth turn out when `Cc1ccc2nc(-c3ccc(OCC(=O)N=Nc4c(O)[nH]c5ccccc45)cc3)[nH]c2c1` was run?
Answer: The growth was 18.5%.

Question: For `COc1cc(NS(C)(=O)=O)ccc1Nc1c2ccc(Cl)cc2nc2c(OC)cccc12`, which growth is on record?
Answer: Its growth is 11.7%.

Question: For `C=CCc1cc(Nc2c3ccc(Cl)cc3nc3ccc(OC)cc23)cc(CN(CC)CC)c1O`, which growth is on record?
Answer: Its growth is 8.73% (active).

Question: How did the growth turn out when `N=C(N)c1ccc(-c2ccc(-c3ccccc3)s2)s1` was run?
Answer: Its growth is -39.9% (active).

Question: `N#Cc1c2c([nH]c(=O)c1C(N)=O)CCCCC2` was tested. Which growth did it give?
Answer: The growth was 102%.

Question: With `COc1ccc(-c2nc(NC(=O)CS(=O)(=O)c3ccc(F)cc3)sc2C)cc1` as the molecule, how does the growth read?
Answer: The growth was 74%.

Question: `O=C(c1ccc(Cl)cc1)c1no[n+]([O-])c1C(=O)c1ccc(Cl)cc1` was tested. Which growth did it give?
Answer: Its growth is 30.1%.

Question: How did the growth turn out when `NC(N)=NS(=O)(=O)c1ccc(Nc2ccc3nnc(-c4ccncc4)n3n2)cc1` was run?
Answer: Its growth is 96.7%.

Question: `COC(=O)[C@]12CC[C@@H](C)[C@H](C)[C@@H]1C1=CC[C@@H]3[C@@]4(C)C[C@@H](O)[C@H](O)[C@@](C)(CO)[C@@H]4[C@H](O)C[C@@]3(C)[C@]1(C)CC2` was tested. Which growth did it give?
Answer: Its growth is -27.3% (active).

Question: Which growth does the source give for `COc1ccccc1S(=O)(=O)Nc1ccc2c(c1)CN(C)C(=O)N2` here?
Answer: The growth was 56.2%.

Question: Which growth does the source give for `Fc1ccc(Nc2ccnc(N3CCN(c4ccnc5cc(Cl)ccc45)CC3)n2)cc1` here?
Answer: Its growth is 36.6%.

Question: With `CC(=O)/C(=C\c1ccc(Cl)cc1)c1ccccc1` as the molecule, how does the growth read?
Answer: The growth was 15.2%.
